Source: ChEMBL document CHEMBL3988442, “University of Dundee, Small-Polar-MMV Screening Library” (2021)
Screen size: about 66,000 compounds; about 960 (1.5%) showed an effect of 50% or more. The sample holds strong results, similar compounds and a random draw of the others, so the mix is not that of the screen.

Tested on: Trypanosoma brucei
Test: Trypanosoma brucei 72 hour study
Type: functional, organism-based
Design: scale not given: in the data most compounds retested in dose-response had high values

c1cnc(-c2nc(CN3CCCC(Cn4cncn4)C3)cs2)nc1 (stereo not drawn)
Percent Effect (30 µM, 30.03 µM): 8.258%

Clc1ccc(CN2CCCC(Cn3cncn3)C2)c2ncccc12 (stereo not drawn)
Percent Effect (30 µM, 30.03 µM): -24.17%

c1ncn(CC2CCCN(Cc3csc(-c4ccsc4)n3)C2)n1 (stereo not drawn)
Percent Effect (30.3 µM, […]): -1.362%

CO[C@@H]1CCN(C(=O)Cc2ccc(F)cc2)[C@@H]1Cc1cccnc1.O=C(O)C(F)(F)F
Percent Effect (30.3 µM, […]): -10.6%

COCCN1CC[C@H]2CN(Cc3ccc(C)s3)C[C@@H]2C1=O.O=C(O)C(F)(F)F
Percent Effect (30.3 µM, […]): -7.411%

CO[C@H]1CN(Cc2nc3ccccc3n2C)CC[C@@]12CCCO2
Percent Effect (30.3 µM, […]): 5.707%

CO[C@H]1CN(Cc2ccccc2F)C[C@@]12CCCO2
Percent Effect (30.3 µM, […]): -11.54%

CO[C@H]1CN(Cc2nc3ccccc3n2C)C[C@@]12CCCO2
Percent Effect (30.3 µM, […]): 99.68%

O=C(O)C(F)(F)F.O=C(O)C(F)(F)F.O=C(c1ccnnc1)N1CCN(Cc2ccncc2)c2ncccc2C1
Percent Effect (30.3 µM, […]): -2.542%

Cc1nc(Nc2ncc(C)s2)cc(C2CCCN2S(C)(=O)=O)n1 (stereo not drawn)
Percent Effect (30.3 µM, […]): -10.42%

Cc1nc(Nc2nccs2)cc(C2CCCN2C2CCOCC2)n1 (stereo not drawn)
Percent Effect (30.3 µM, […]): 18.07%

Cc1nc(Nc2nnc(C)s2)cc(C2CCCN2)n1.Cl (stereo not drawn)
Percent Effect (30.3 µM, […]): -18.52%

Cc1nc(Nc2nncs2)cc(C2CCCN2)n1.Cl (stereo not drawn)
Percent Effect (30.3 µM, […]): -19.68%

Cc1nc(Nc2ncc(C)s2)cc(C2CCCN2)n1.Cl (stereo not drawn)
Percent Effect (30.3 µM, […]): 99.89%

Cc1nc(Nc2nccs2)cc(C2CCCN2)n1.Cl (stereo not drawn)
Percent Effect (30.3 µM, […]): 99.83%

COc1ccc(NC(=O)CCNc2ncccn2)cn1
Percent Effect (30 µM, 30.03 µM): -26.87%

CCn1cc(CN2C[C@@H]3CCCN3C[C@@H]2CCSC)cn1.O=C(O)CC(O)(CC(=O)O)C(=O)O
Percent Effect (30.3 µM, […]): 8.457%

O=C(NCC1CCOCC1)[C@@H]1C[C@@H]2[C@@H](CCN2Cc2nccs2)O1.O=C(O)C(F)(F)F
Percent Effect (30.3 µM, […]): -69.82%

Cc1cc(C[C@@H]2COC[C@H]2NCc2ccc(C(F)(F)F)cc2)on1.O=C(O)CC(O)(CC(=O)O)C(=O)O
Percent Effect (30.3 µM, […]): 8.396%

O=C(Cc1ccccn1)N1C[C@H](OCc2cccnc2)[C@H]2COC[C@H]21.O=C(O)C(F)(F)F.O=C(O)C(F)(F)F
Percent Effect (30.3 µM, […]): -31.71%

O=C(C1CC1)N1Cc2[nH]nc(COCc3cccnc3)c2C1.O=C(O)C(F)(F)F.O=C(O)C(F)(F)F
Percent Effect (30.3 µM, […]): -50.32%

COCCN(C)C[C@@H]1CN(c2nc(C)cc(C)n2)C[C@@H]1CO
Percent Effect (30 µM, 30.03 µM): -45.82%

COCCN(C)C[C@@H]1CN(Cc2ccnc3ccccc23)C[C@@H]1CO
Percent Effect (30 µM, 30.03 µM): -38.21%

COCCN(C)C[C@@H]1CN(c2cc(C)nc3ccccc23)C[C@@H]1CO
Percent Effect (30 µM, 30.03 µM): 99.51%

COCCNc1cc(-c2cccc(C(=O)O)c2C)c2cc[nH]c2n1
Percent Effect (30 µM, 30.03 µM): -15.23%

COCC(=O)N1CC[C@H]2C[C@H](C)O[C@@H]2C1
Percent Effect (30 µM, 30.03 µM): 19.11%

COCC(=O)N1CC[C@H]2O[C@@H](C)C[C@H]2C1
Percent Effect (30.3 µM, […]): -22.84%

COCC(=O)N1CC[C@@H]2O[C@@H](C)C[C@H]2C1
Percent Effect (30.3 µM, […]): 51.97%

O=C(O)C(F)(F)F.c1cnc(NCc2nnn3c2CN(Cc2cccs2)CCC3)nc1
Percent Effect (30 µM, 30.03 µM): -17.42%

Cc1occc1C(=O)N1CCC2(CCN(C(=O)c3cccnc3)C2)CC1.O=C(O)C(F)(F)F
Percent Effect (30.3 µM, […]): -37.63%

CC(CNS(C)(=O)=O)Oc1cccc(Cl)c1 (stereo not drawn)
Percent Effect (30 µM, 30.03 µM): -19.79%

Cc1ccc(Oc2c(F)cccc2OC[C@@H](N)CC(C)C)cc1
Percent Effect (30.3 µM, […]): 99.61%

CNCc1cc(F)ccc1Oc1ccc(Cl)cc1
Percent Effect (30.3 µM, […]): -18.58%

CC(C)C[C@H](N)COc1cccc(F)c1Oc1ccc(Cl)cc1
Percent Effect (30.3 µM, […]): 100.5%

CC(C)C[C@H](N)COc1cccc(F)c1Oc1cccc(Cl)c1
Percent Effect (30.3 µM, […]): 99.87%

CC(C)C[C@H](N)COc1cccc(F)c1Oc1ccccc1
Percent Effect (30.3 µM, […]): 100.2%

CC(C)COc1ccccc1C(N)CC(C)C (stereo not drawn)
Percent Effect (30 µM, 30.03 µM): -18.48%

CC(CNS(N)(=O)=O)Oc1cccc(Cl)c1 (stereo not drawn)
Percent Effect (30 µM, 30.03 µM): -29.05%

CCCOc1ccccc1C(N)CC(C)C (stereo not drawn)
Percent Effect (30 µM, 30.03 µM): -40.73%

NCc1ccc(Oc2cccc(Cl)c2Cl)cc1
Percent Effect (30 µM, 30.03 µM): -54.14%

CCOc1ccccc1C(N)CC(C)C (stereo not drawn)
Percent Effect (30 µM, 30.03 µM): -21.09%

COc1ccccc1C(N)CC(C)C (stereo not drawn)
Percent Effect (30 µM, 30.03 µM): -12.31%

Cc1ccc(NC2CCN(C(=O)CCc3ccncc3)CC2)nn1
Percent Effect (30.3 µM, […]): 5.448% | Percent Effect (10 mM, 10 mM as filed; unlikely as a test dose): -59.85%

CC(CNCc1ccc2c(c1)n(C)c(=O)n2C)Oc1ccccn1.Cl (stereo not drawn)
Percent Effect (30 µM, 30.03 µM): -26.55%

CCn1nc(C)c2ccn(CC(=O)NC3CC3)c(=O)c21
Percent Effect (30 µM, 30.03 µM): -19.49%

c1ccc(-c2nc(CNCCn3cccn3)cs2)nc1
Percent Effect (30.3 µM, […]): -32.04%

CCn1ncc(CN2CCCC(n3c(=O)oc4ccccc43)C2)c1C.Cl (stereo not drawn)
Percent Effect (30.3 µM, […]): 17.06%
